Results filed as inconclusive are left out. Unmarked numbers belong to inactive results. Activity calls are given as the source filed them. Calls come from the whole dose curve; as a rule, active = well fitted cell-killing curve with a large enough effect; inconclusive = small, poorly fitted or top-dose-only effect; inactive = flat fitted curve, though single readings scatter.
Assay: MultiTox-Fluor Cytotoxicity Assay - LYMP1-001 - Live Cells (AID 947);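 for activity change, negative = cytotoxicity: 0% = DMSO only and full inhibition = tetraoctylammonium bromide control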
Settings: LYMP1-001 lymphoblastoid cells, live-cell protease fluorescence viability; series mostly up to 92.2 µM; activity change, negative = cytotoxicity: at the top concentration
Text: NIH Chemical Genomics Center [NCGC]
NIH Molecular Libraries Screening Centers Network [MLSCN]
National Institutes of Environmental Health Sciences [NIEHS]
National Toxicology Program [NTP]
We have developed a 1536-well cell-based assay for quantitative high throughput screening (qHTS) against a number of cell lines to determine in vitro cytotoxicity of small molecules. This particular assay uses a human lymphoblastoid cell line (LYMP1-001) purchased from Coriell Institute.
NCGC Assay Protocol Summary:
The MultiTox-Fluor Cytotoxicity Assay (Promega) is a homogeneous method to simultaneously measure the relative number of live and dead cells in culture by detecting changes in cell membrane integrity. There are two fluorogenic peptide substrates in the assay reagent. Viable cells are determined when the cell-permeant substrate (GF-AFC) enters the cell and is cleaved by protease from live cells resulting in liberated fluorophore. This live-cell protease activity restricted to viable cells is proportional to cell number. The dead cells are determined by using fluorogenic cell-impermeant peptide substrate (bis-AAF-R110) which cleaved by dead cell proteases leaking from damaged cell membrane.
Using the MultiTox-Fluor Cytotoxicity Assay, the relative number of live cells was measured in the lymphoblastoid cell line with complete culture medium following compound treatment for 16 hours. The assay was performed in opaque black Kalypsys 1536-well plates. In the screen, tetraoctylammonium bromide was used as positive control. Library compounds were measured for their ability to cause acute toxicity in the cell line, as reflected by a decrease in live cell protease activity, in a concentration-dependent manner. […] AC50 values were determined from concentration-response data modeled with the standard Hill equation.
qHTS protocol for MultiTox-Fluor Cytotoxicity assay
[Step] [Parameter] [Value] [Description]
1. Reagent; 5 uL; 2500 lymphoblastoid cells/well
2. Time; 5 hr; 37 C incubation
4. Controls; 23 nL; Tetraoctylammonium bromide 6.4pM to 92 uM
5. Time; 16 hr; 37 C incubation
6. Reagent; 5 uL; MuliTox-Fluor Assay reagent
7. Time; 60 min; Room Temperature
8. Detection; live-cell fluorescence (Ex/Em=405/510); EnVision plate reader
Keywords: cell viability, cytotoxicity, lymphoblastoid cell line, fluorescence, NTPHTS, NTPHTS_NCGC, NIEHS, EPA, DSSTox, MLSMR, MLSCN, NIH Roadmap, qHTS, NCGC
Potency is the fitted concentration of half-maximal effect.

SMILES | activity change, negative = cytotoxicity | Potency
ClC=C(Cl)Cl | -0.445% | –
C[C@H]1CCC[C@H](O)CCCCCc2cc(O)cc(O)c2C(=O)O1 | -25.4% | –
O=C1C2CC=CCC2C(=O)N1SC(Cl)(Cl)Cl (centres undefined) | – | 12.6 µM (active)
O=C/C=C/c1ccccc1 | – | inactive
C=CCN=C=S | -19.5% | –
[O]=[Cr](=[O])([OH])[O][Cr](=[O])(=[O])[OH] | – | inactive
NNC(N)=O | 5.09% | –
Oc1cc(Cl)c(Cl)cc1Cl | -9.27% | –
O=C1CCO1 | 8.48% | –
C[C@]12CCC(=O)C[C@@H]1CC[C@@H]1[C@@H]2CC[C@]2(C)[C@@H](O)CC[C@@H]12 | -3.54% | –
ClC(Cl)(Cl)Cl | – | inactive
CC(C)(C)c1cc(O)ccc1O | – | inactive
O=C(O)C(Cl)(Cl)Cl | – | inactive
C[C@H]1CC[C@@H]2[C@@H](C)[C@H]3[C@H](C[C@H]4[C@@H]5CC=C6CC(O[C@@H]7O[C@H](CO)[C@H](O)[C@H](O[C@@H]8O[C@H](CO)[C@@H](O)[C@H](O)[C@H]8O)[C@H]7O[C@H]7O[C@@H](C)[C@H](O)[C@@H](O)[C@H]7O)CC[C@]6(C)[C@H]5CC[C@]34C)N2C1 (some centres undefined) | – | 31.6 µM (active)
CCCCCCCCOC(=O)c1ccccc1C(=O)OCCCCCCCC | 11.7% | –
S=C=S | 10.9% | –
[Cl-].[Cl-].[Hg+2] | – | 31.6 µM (active)
[O]=[Cd] | -19.4% | –
O=Cc1ccco1 | 7.27% | –
CC(C)Nc1ccc(Nc2ccccc2)cc1 | – | 31.6 µM (active)
CCCCCl | -1.86% | –
O=CC=O | 9.86% | –
COc1ccc2c(c1OC)C(=O)OC2C1c2cc3c(cc2CCN1C)OCO3 (centres undefined) | -20.5% | –
O=[N+]([O-])c1ccc(F)c([N+](=O)[O-])c1 | -6.17% | –
O=C1C=CC(=O)C=C1 | -14% | –
Clc1ccccc1Cl | 10.5% | –
O=[N+]([O-])c1ccccc1 | 8.29% | –
CCOC(=O)c1ccccc1C(=O)OCC | 14% | –
COC1=CC(=O)O[C@@H](/C=C/c2ccccc2)C1 | 1.78% | –

From PubChem BioAssay (NCATS)
